Assay results reported in PubChem BioAssay AID602141 (Sanford-Burnham Center for Chemical Genomics, 2011).
Values joined by “and” are separate entries in the source; they are usually repeats but may differ in a detail not shown here. Equal entries are not always repeated. Out of some 360,000 compounds screened, about 1,300 (0.36%) were called active.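 The calls were made as follows: active = corrected activity change at or below -50% at 5 µM; inactive = the rest.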 What follows is part of a selection rich in actives, with near analogues and random picks from the rest.

Experiment: KKLEB cell viability reduction – uHTS, fluorescence assay plates, cytotoxicity control for CF NF-kB inhibitor project, primary screen (AID 602141)
Settings: KKLEB CF airway cells viability, ATPlite luminescence, overnight; at 5 µM; active compounds read low; cells stimulated with P. aeruginosa culture filtrate

| SMILES | activity change (cytotoxicity) |
| --- | --- |
| O=C(NCc1ccncc1)c1ccc(NS(=O)(=O)c2cccc([N+](=O)[O-])c2)cc1 | -3% (inactive) |
| CC(=O)c1cccc(-c2cnc3c(NC=O)cc(-c4ccc(N(C)C)cc4)cn23)c1 | -27.1% (inactive) |
| Cc1cc(C)cc(-c2nnc(SCC(=O)NC3CC3)o2)c1 | 8.4% (inactive) |
| C[C@H]1CN([C@@H](C)CO)C(=O)CCCn2cc(nn2)CO[C@@H]1CN(C)S(=O)(=O)c1cccc(C#N)c1 | 4.9% (inactive) |
| O=C(NC1=CC(=O)c2ccccc2C1=O)c1ccccc1 | -97.9% (active) |
| O=C(Nc1ccccc1Cl)/C(Cl)=C(\Cl)S(=O)c1ccccc1 (stereo not given) | -100% (active) |
| O=C(NCC1CCCO1)c1cc2c([nH]c3ccccc32)c(-c2ccc(F)cc2)n1 (stereo not given) | -5.3% (inactive) |
| O=C(O)CC12CC3CC(C1)CC(n1ncc(NCc4ccc(F)cc4)c(Cl)c1=O)(C3)C2 | -4.6% (inactive) |
| CN(Cc1ccccc1)S(=O)(=O)c1nnc(NC(=O)c2ccccc2F)s1 | -8.6% (inactive) |
| O=C(CCN1C(=O)[C@@H]2Cc3ccccc3CN2C1=O)NCc1ccccc1 | -2.4% (inactive) |
| Nc1c(-c2cccc(Cl)c2)cnn1-c1cccc([N+](=O)[O-])c1 | 4.3% (inactive) |
| c1ccc2c(c1)OCC(c1nn3cnnc3s1)O2 (stereo not given) | 0.1% (inactive) |
| Cc1ccc(C=O)c([B-](F)(F)F)c1 | 7.5% (inactive) |
| Nc1ncnc2c1ncn2[C@@H]1O[C@H](C(=O)NS(=O)(=O)c2c(Cl)nc3sccn23)[C@@H](O)[C@H]1O | -8.7% (inactive) |
| CCn1c(SCC(=O)Nc2ccc(Br)cc2)nc2sc3c(c2c1=O)CCN(C)C3 | 9.6% (inactive) |
| CN(C)/C=C(/C(=O)c1ccc(Cl)c(Cl)c1)c1nnnn1-c1ccccc1 | 7.2% (inactive) |
| CCOC(=O)C1(Cc2cccc(OC)c2)CCN(Cc2csc(C(C)=O)c2)CC1 | -6% (inactive) |
| CC(=O)NC(C(=O)NCC(N)=O)C(C)C (stereo not given) | -4.4% (inactive) |
| CS/C(=C\[N+](=O)[O-])Nc1ccc(C)cc1 | -4.4% (inactive) |
| Cc1c(NC(=O)CN(C)CC(=O)Nc2ccc(F)c(F)c2F)c(=O)n(-c2ccccc2)n1C | 5.4% (inactive) |
| O=C(COC(=O)c1cccc(Br)c1)Nc1cccc2c1C(=O)c1ccccc1C2=O | -17.2% (inactive) |
| CC(=O)c1ccc(-c2cnc3c(NC=O)cc(-c4cccc(NS(C)(=O)=O)c4)cn23)cc1 | -51.7% (active) |
| CS(=O)(=O)N(CC(=O)N/N=C/c1ccccn1)c1ccc(Oc2ccccc2)cc1 | 1.8% (inactive) |
| O=C(/C(=N\O)n1cncn1)c1ccc(Br)cc1Br | -5.9% (inactive) |

| SMILES | activity change (cytotoxicity) |
| --- | --- |
| COc1ccccc1NC(=O)C1CCN(C(=O)c2ccc(C(C)(C)C)cc2)CC1 | 3.1% (inactive) |
| CCN(CC(=O)Nc1ccccc1C(F)(F)F)C(=O)C1CCN(C(=O)Nc2ccccc2)CC1 | -2.1% (inactive) |
| Clc1ccc(-c2cc(-c3ccccn3)on2)c(Cl)c1 | -62.1% (active) |
| CC(=O)Nc1cccc(-c2cc(NC=O)c3ncc(-c4ccc(F)c(Cl)c4)n3c2)c1 | 0.8% (inactive) |
| CC(C)N(Cc1nc(-c2ccc3c(c2)OCO3)no1)CC1CCC(=O)N1 (stereo not given) | 7.7% (inactive) |
| Cn1ccnc1-c1nnn(-c2ccc(F)cc2)n1 | -12.5% (inactive) |
| COc1ccc(-c2cc(C(F)(F)F)nc(S(C)(=O)=O)n2)cc1OC | -78.4% (active) |
| O=C(O)Cc1ccc(NCc2ccccc2Cl)cc1 | 7.8% (inactive) |
| Cc1ccc(/C=N/NC(=O)Cn2ccc(C(F)(F)F)n2)o1 | 10.5% (inactive) |
| c1csc(CN2CCN(Cc3cccs3)C2c2cccs2)c1 | 0% (inactive) |
| O=C(/C(=C/c1cccc(Cl)c1)c1nc2ccccc2[nH]1)c1ccccc1 | -62.2% (active) |
| O=[N+]([O-])/C=C1\CCCCCN1 | -1.7% (inactive) |
| CN(C(=O)Nc1ccc(Cl)cc1)n1cnc2ccccc2c1=O | 6.1% (inactive) |
| Cc1c(NC(=O)Nc2cccc([N+](=O)[O-])c2)c(=O)n(-c2ccccc2)n1C | 0% (inactive) |
| COc1cc(NC(=O)c2cncc(-c3ccc(C#N)cc3)c2)cc(C(=O)Nc2cccc(C(F)(F)F)c2)c1 | 7.5% (inactive) and 5.1% (inactive) |
| CCOc1ccc(C(=O)NC(C(=O)NCc2ccccn2)C(C)C)cc1 (stereo not given) | -1.5% (inactive) |
| Cc1ccc(NC(=O)C(c2ccccc2)N2CCN(C(=O)c3ccco3)CC2)cc1 (stereo not given) | 19.2% (inactive) |
| COC(=O)/C=C\C(=O)Nc1cccc([N+](=O)[O-])c1 | -64.1% (active) |
| O=C(OC12CC3CC(CC(C3)C1)C2)c1ccc(NCc2cc(O)ccc2O)cc1 | -63.4% (active) |
| CCCc1ccc(OCCNC(=O)c2ccccc2Br)cc1 | -6.1% (inactive) |
| CCCSc1nc2sc3c(c2c(=O)n1-c1ccc(OC)cc1)CCN(C)C3 | 6.6% (inactive) |
| COC(=O)c1ccc(S(=O)(=O)NCc2ccccc2)n1C | 9.6% (inactive) |
| CC(=O)c1ccc(NC(=O)C(C)N(C)CC(=O)Nc2ccccc2Cl)cc1 (stereo not given) | -7% (inactive) |
| O=C(CC1CCCCC1)Nc1c2c(nn1-c1ccc(F)cc1)CS(=O)(=O)C2 | -3.9% (inactive) |

| SMILES | activity change (cytotoxicity) |
| --- | --- |
| Cc1ccc(CS(=O)(=O)c2ncc(Cl)c(C(=O)Nc3nnc(C)s3)n2)cc1 | -93.7% (active) |
| O=C(Nc1cccc([N+](=O)[O-])c1)N1CCc2ccccc2C1 | -12.4% (inactive) |
| O=C(NCC1CCCO1)c1ccccc1-c1nc(-c2ccccc2Cl)no1 (stereo not given) | -12.9% (inactive) |
| COC(=O)c1ccc(CNC(=O)C2CCC(=O)N(Cc3ccccn3)C2)cc1 (stereo not given) | -4.5% (inactive) |
| O=[N+]([O-])c1cc(S(=O)(=O)Nc2cccc(Cl)c2)ccc1N=Nc1c(O)[nH]c2ccccc12 | -80% (active) |
| O=C(NCC(=O)N1CCN(c2ccccc2F)CC1)c1cccs1 | 10.7% (inactive) |
| COc1ccc(CNc2nnnn2C)cc1 | 6.7% (inactive) |
| Oc1cccc2ccc(/C=C/c3ccc(Br)s3)nc12 | -93.8% (active) |
| CCN(CC)c1nc(-c2ccccc2)cc(C(F)(F)F)c1C#N | 9.1% (inactive) |
| COc1ccc(C(=O)CCC(=O)Nc2cccnc2)c(OC)c1 | -8.9% (inactive) |
| O=C(C1CCN(S(=O)(=O)c2ccc(Br)s2)CC1)N1CCN(C2CCCCC2)CC1 | 13.7% (inactive) |
| S=c1[nH]cc(-c2ccc(Cl)cc2)n1-c1ccccc1 | 6.2% (inactive) |
| CN(CC(=O)Nc1ccc(S(=O)(=O)N2CCCC2)cc1)Cc1ccc(Cl)c(Cl)c1 | -2.3% (inactive) |
| Cc1ccc2c(c1)N(C(=O)CCC(=O)N1CCc3ccccc3C1)CCO2 | -2.8% (inactive) |
| CC(Oc1ccc(F)cc1F)C(=O)/C=C/N(C)C (stereo not given) | 4.1% (inactive) |
| CCCN(CCC)C(=S)Nc1cc(C(=O)OC)ccc1C(=O)OC | -5.9% (inactive) |
| CCOC(=O)c1c(C)[nH]c(C)c1C(=O)CSc1nc(N)cc(N)n1 | 13.1% (inactive) |
| CCOC(=O)NC(=O)C(=CNc1cccc(OC)c1)C(=O)NC(=O)OCC | 17.8% (inactive) |
| O=C(Nc1cccc2ccccc12)NC1CC1 | 1% (inactive) |
| COC(=O)c1ccccc1NC(=O)c1cncc(Br)c1 | 16% (inactive) |
| CCOc1ccc(NC(=O)CSc2nc3ccccc3c(=O)n2Cc2cccs2)cc1 | -54.6% (active) |
| Cc1c2cn[nH]c(=O)c2c(C)n1Cc1ccc(F)cc1 | -2.2% (inactive) |
| CC(=O)N(CN1C(=O)C2CC=CCC2C1=O)c1cccc(Cl)c1 (stereo not given) | 8.7% (inactive) |
| C=CCn1c(C2CC(=O)N(c3ccc(C)cc3)C2)nc2ccccc21 (stereo not given) | 1.2% (inactive) |

| SMILES | activity change (cytotoxicity) |
| --- | --- |
| COc1ccc([C@H]2CC(=O)C=C(/C=C/c3ccccc3)C2)cc1 | 9.7% (inactive) |
| CCOc1ccc(-c2cc(C(=O)N/N=C/c3ccc(O)cc3)c3ccccc3n2)cc1 | -15.6% (inactive) |
| Cc1ccc(CNC(=O)COc2ccc(S(=O)(=O)NC(C)C)cc2)cc1 | -0.1% (inactive) |
| COc1ccc(C(C(=O)NC2CCCCC2)N(C(=O)CCl)c2ccccc2Cl)cc1 (stereo not given) | 4.1% (inactive) |
| COc1ccc(/C=C/C(=O)NC(=S)N2CCCC(C(N)=O)C2)cc1 (stereo not given) | -10.3% (inactive) |
| O=C(C=CC(=O)Nc1ccc(F)cc1F)Nc1ccc(F)cc1F | -11% (inactive) |
| COc1ccc(C2CC(=O)C=C(NCC3CCCO3)C2)cc1 (stereo not given) | 0% (inactive) |
| CN1c2ccc(C=O)c3c(C=O)ccc(c23)N(C)C1(C)C | -67.5% (active) |
| Cc1ccccc1C(CC(=O)c1cccs1)C(C#N)C#N (stereo not given) | -51.2% (active) |
| COc1cccc(C(=O)Oc2cc(C)[nH]c(=O)c2[N+](=O)[O-])c1 | 0.5% (inactive) |
| CCOc1ccc(NC(=S)NC(=O)/C=C/c2ccc(OC)cc2)c([N+](=O)[O-])c1 | -50.2% (active) |
| CCCCN=C1C([N+](=O)[O-])=CC=C2C1=NC1(CCCCC1)N2O | -4.3% (inactive) |
| CC(C)OC(=O)c1ccc(NCc2cc(O)ccc2O)cc1Cl | -51.3% (active) |
| COc1ccc(C(CCN(Cc2ccc(OC)c(OC)c2)C(=O)CCl)c2ccccc2)cc1 (stereo not given) | -76.9% (active) |
| Cc1ccnc(SCC(=O)Nc2cccc(S(=O)(=O)N3CCOCC3)c2)n1 | 7.3% (inactive) |
| Cc1cnc(C(=O)Oc2cccc(Cl)c2Cl)cn1 | 14.6% (inactive) |
| CCCn1nnnc1NCc1ccc(OC)cc1 | 5.9% (inactive) |
| CCn1cc(NC(=O)Nc2ccc(OC)c(OC)c2)c(C(N)=O)n1 | -3.5% (inactive) |
| Cc1ccc(C)c(NC(CC(=O)c2ccccc2)C(=O)OCC(=O)c2cccs2)c1 (stereo not given) | 5.7% (inactive) |
| CC(=O)Nc1ccc(S(=O)(=O)N2CCn3cccc3C2C)cc1 (stereo not given) | -3.5% (inactive) |
| CC(=O)c1cc(NC(=O)c2ccccc2)c(=O)oc1/C=C/N(C)C | -6.9% (inactive) |
| O=C(Nc1ccc(Br)cc1)c1cc(S(=O)(=O)Nc2ccccn2)ccc1Cl | -6.3% (inactive) |
| CC1(C(=O)O)CCC(C(=O)Nc2ccc(Cl)c(Cl)c2)C1(C)C (stereo not given) | 3.1% (inactive) |
